The panel holds about 83,000 compounds, 20% with a hit somewhere; the sample as a whole holds those more often.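 Results are percent growth after 48 hours of single-concentration exposure. 100 means growth as in untreated cells, lower positive values show inhibition; negative values down to -100 show cell death.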 Unmarked numbers belong to inactive results. Activity calls are given as the source filed them. How the source made its calls: active means growth percent below 10; inactive means the rest.

Among the test systems are SR leukemia; RPMI-8226 leukemia; OVCAR-8 ovarian; OVCAR-5 ovarian; OVCAR-4 ovarian; SK-OV-3 ovarian; IGROV1 ovarian; OVCAR-3 ovarian; HS 578T breast; NCI/ADR-RES ovarian; BT-549 breast; MDA-MB-435 melanoma; SW-620 colon; MCF7 breast; HCT-116 colon; HCC-2998 colon; KM12 colon; MDA-MB-468 breast; T-47D breast.
Common to all, as to experiment: NCI-60 one-dose screen, 48 h (100 = growth as untreated, 0 = no growth, -100 = all killed)
Holding throughout (details): 10 µM unless noted

Turning to `CCOC(=O)C1=C(N)N(c2ccccc2)C2=C(C(=O)CC(C)(C)C2)C1c1ccc([N+](=O)[O-])cc1` (stereo not drawn), the growth was 66.4% with SR leukemia; 82.6% with RPMI-8226 leukemia; 103% with OVCAR-8 ovarian; 101% in the assay on OVCAR-5 ovarian; 97.3% with OVCAR-4 ovarian; 105% in the assay on SK-OV-3 ovarian. The growth is 108% with IGROV1 ovarian; 121% in the assay with OVCAR-3 ovarian; 100% in the assay on HS 578T breast; 98.2% in the assay with NCI/ADR-RES ovarian; 102% in the assay with BT-549 breast; 102% with MDA-MB-435 melanoma. In addition, the growth was 96.9% in the assay with SW-620 colon; 83.8% in the assay with MCF7 breast; 83.8% in the assay on HCT-116 colon; 100% in the assay on HCC-2998 colon; 99.5% with KM12 colon; 96.1% in the assay with MDA-MB-468 breast.
For the compound `O=C(c1ccc(OCCN2CCOCC2)cc1)C1[C@H](c2ccc(Cl)cc2)[C@@H](c2ccccc2)NC12C(=O)Nc1ccc(Br)cc12` (stereo partly drawn), the growth in the assay with SR leukemia is -45.3% (active); in the assay with RPMI-8226 leukemia, 9.08% (active); in the assay on OVCAR-8 ovarian it was 28.6%; in the assay with OVCAR-5 ovarian, 41.3%; with OVCAR-4 ovarian, 50.3%; with SK-OV-3 ovarian, 37%. In addition, the growth was 22.6% with IGROV1 ovarian; 29.5% with OVCAR-3 ovarian; 57.2% in the assay on HS 578T breast; 18.4% in the assay with NCI/ADR-RES ovarian; 54.1% with BT-549 breast; 39.1% in the assay with MDA-MB-435 melanoma. In addition, the growth in the assay on SW-620 colon is 37.3%; in the assay on MCF7 breast, 1.4% (active); in the assay with HCT-116 colon it was 4.57% (active); with HCC-2998 colon, -41.2% (active); in the assay on KM12 colon it was 11.7%; in the assay with MDA-MB-468 breast it was -8.11% (active).
Consider `COc1ccc(-c2ccnc(SCc3cc4ccccc4[nH]c3=O)n2)cc1OC`, for which the growth with SR leukemia is 40.3%; with RPMI-8226 leukemia, 45%; in the assay with OVCAR-8 ovarian, 0.24% (active); in the assay with OVCAR-5 ovarian, -41% (active); with OVCAR-4 ovarian it was -2.39% (active); with SK-OV-3 ovarian, -69.7% (active). In addition, the growth is 10.9% in the assay with IGROV1 ovarian; 20.7% in the assay on OVCAR-3 ovarian; -23.6% (active) in the assay on HS 578T breast; -40.7% (active) in the assay on NCI/ADR-RES ovarian; -5.29% (active) with T-47D breast; -58.3% (active) with BT-549 breast. For the same compound, the growth is 14.8% with MDA-MB-435 melanoma; 48.8% with SW-620 colon; 2.06% (active) with HCT-116 colon; 5.44% (active) with HCC-2998 colon; 33.7% in the assay on KM12 colon; -8.96% (active) in the assay with MDA-MB-468 breast.
As for `Cc1nc(Nc2ncc(C(=O)Nc3c(C)cccc3Cl)s2)cc(N2CCN(CCCNC(=O)COc3ccc(C4CCC(=O)NC4=O)cc3)CC2)n1` (stereo not drawn), the growth in the assay with SR leukemia is 20%; in the assay with RPMI-8226 leukemia, 76.4%; with OVCAR-8 ovarian, 34%; in the assay with OVCAR-5 ovarian it was 26.3%; in the assay with OVCAR-4 ovarian, 85.8%; with SK-OV-3 ovarian it was -17.9% (active). The growth in the assay with IGROV1 ovarian was -45.2% (active); in the assay on OVCAR-3 ovarian, 72%; in the assay on HS 578T breast it was -16% (active); in the assay with NCI/ADR-RES ovarian it was 106%; in the assay with T-47D breast, 64.1%; in the assay on BT-549 breast, 68.5%. Also, the growth in the assay with MDA-MB-435 melanoma is 81%; in the assay with SW-620 colon it was 118%; with HCC-2998 colon it was 114%; in the assay with KM12 colon, 82%; in the assay with MDA-MB-468 breast, -23.4% (active).
`CNS(=O)(=O)c1ccc(Nc2ccc(C(F)(F)F)cc2)c(-c2cn(C)cn2)c1`: the growth was 51.6% in the assay with SR leukemia; 35.6% in the assay on RPMI-8226 leukemia; 52.6% in the assay on OVCAR-8 ovarian; 68.3% in the assay on OVCAR-5 ovarian; 70.1% in the assay on OVCAR-4 ovarian; 86.8% in the assay with SK-OV-3 ovarian. Further, the growth with IGROV1 ovarian was 35.5%; with OVCAR-3 ovarian it was 54.7%; with HS 578T breast, 59.6%; with NCI/ADR-RES ovarian it was 35%; in the assay with BT-549 breast, 58.7%; in the assay with MDA-MB-435 melanoma, 55.5%. Besides, the growth with SW-620 colon is 70.9%; in the assay on MCF7 breast, 42.3%; in the assay on HCT-116 colon, 49.4%; in the assay with HCC-2998 colon, 43.6%; with KM12 colon it was 35.9%; in the assay with MDA-MB-468 breast, -1.31% (active).
`COc1c(F)ccc(C(=O)Nc2ccc3nc(NC(=O)C4CCCN(S(=O)(=O)c5ccc(Cl)cc5)C4)sc3c2)c1F` (stereo not drawn): the growth is 44.8% with SR leukemia; 53.8% in the assay on RPMI-8226 leukemia; 97.2% with OVCAR-8 ovarian; 97% in the assay on OVCAR-5 ovarian; 86.2% in the assay on OVCAR-4 ovarian; 97.2% in the assay on SK-OV-3 ovarian. Moreover, the growth was 72.9% with IGROV1 ovarian; 92% in the assay with OVCAR-3 ovarian; 60.2% in the assay with HS 578T breast; 74% with NCI/ADR-RES ovarian; 52.6% in the assay on T-47D breast; 62.4% in the assay on BT-549 breast. The growth in the assay on MDA-MB-435 melanoma was 101%; in the assay with SW-620 colon, 97.2%; in the assay on HCT-116 colon, 65.3%; with HCC-2998 colon it was 103%; with KM12 colon, 78.7%; in the assay on MDA-MB-468 breast, 80.2%.
For `COc1ccc2c(c1)c(-c1cc3nc(-c4cn(C)c5ncccc45)cc(N)n3n1)cn2C`, the growth with SR leukemia was -19.3% (active); in the assay with RPMI-8226 leukemia, -20.6% (active); with OVCAR-8 ovarian, -41.5% (active); in the assay on OVCAR-5 ovarian, -7.9% (active); in the assay with OVCAR-4 ovarian it was -5.11% (active); in the assay on SK-OV-3 ovarian, -57% (active). The growth in the assay with IGROV1 ovarian is -58.1% (active); in the assay on OVCAR-3 ovarian, -12.4% (active); in the assay with HS 578T breast, -26.8% (active); in the assay on NCI/ADR-RES ovarian, 9.49% (active); in the assay with T-47D breast, -48.5% (active); in the assay with BT-549 breast it was -84.7% (active). Besides, the growth in the assay with MDA-MB-435 melanoma was -62.4% (active); with SW-620 colon, -70.4% (active); in the assay with HCT-116 colon, -89% (active); in the assay on HCC-2998 colon it was -100% (active); in the assay with KM12 colon, -69.3% (active); with MDA-MB-468 breast it was -89.6% (active).
In the case of `CCOC(=O)c1ccc(Nc2nc(NN)nc(-c3ccc(F)cc3)c2C#N)cc1`, the growth in the assay on SR leukemia is 72.4%; in the assay on RPMI-8226 leukemia, 103%; with OVCAR-8 ovarian, 112%; in the assay on OVCAR-5 ovarian, 99.5%; in the assay on OVCAR-4 ovarian it was 98.3%; in the assay on SK-OV-3 ovarian, 116%. For the same compound, the growth in the assay on IGROV1 ovarian was 109%; with OVCAR-3 ovarian, 103%; in the assay with HS 578T breast, 100%; in the assay on NCI/ADR-RES ovarian it was 110%; with T-47D breast it was 94.7%; in the assay on BT-549 breast, 111%. Further, the growth was 111% in the assay with MDA-MB-435 melanoma; 111% with SW-620 colon; 102% in the assay on HCT-116 colon; 105% in the assay on HCC-2998 colon; 109% in the assay on KM12 colon; 119% in the assay with MDA-MB-468 breast.

(Values after PubChem BioAssay (NCI).)
